Values joined by “and” are separate entries in the source; they are usually repeats but may differ in a detail not shown here. Equal entries are not always repeated. Results filed as inconclusive are left out. A call without a number means that no potency is given here. Active and inactive are the calls of the source. Unless noted, the call rests on the fitted dose curve; in most records, active means well fitted curve in the direction sought with a large enough effect in the repeat runs; inconclusive means weak or mixed curves; inactive means no such curve, though single readings can be large; an effect the other way counts as inactive or inconclusive.
Assays:
[1] = tested on: thyroid hormone receptor (rat, GH3 cells); experiment: qHTS assay to identify small molecule agonists of the thyroid receptor (TR) signaling pathway (AID 743066; calls by dose curve)
[2] = qHTS assay to identify small molecule antagonists of the estrogen receptor alpha (ER-alpha) signaling pathway - cell viability counter screen (AID 743074; calls by dose curve;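 further: HEK293 cells carrying ER-alpha-UAS-bla reporter stimulated with 17beta-estradiol; nearly all actives have a fitted effect of over 45% in size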)
[3] = qHTS assay to identify small molecule antagonists of the estrogen receptor alpha (ER-alpha) signaling pathway using the BG1 cell line - cell viability counter screen (AID 743081);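 further: compound given together with 17beta-estradiol as the ER stimulus; series mostly up to about 70 µM; nearly all actives have a fitted effect of over 45% in size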
Aromatase (Homo sapiens) = Aromatase (Homo sapiens) (UniProt P11511); experiment: qHTS assay to identify aromatase inhibitors (AID 743083); further: nearly all actives have a fitted effect of over 55% in size; further: potency means the concentration at half of the fitted maximal effect
[4] = qHTS assay to identify small molecule antagonists of the thyroid receptor (TR) signaling pathway (AID 743065); further: nearly all actives have a fitted effect of over 55% in size; further: potency means the concentration at half of the fitted maximal effect
Method in brief: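 GH3.TRE-Luc rat pituitary cells (two TREs driving luciferase) were dosed with compound, then stimulated with 1 nM T3 (final) for 23.5 h at 37 C. ONE-Glo luminescence was the read-out, with CellTiter-Fluor fluorescence as the cytotoxicity counter-screen.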

[5] = target: Estrogen receptor (Homo sapiens) (UniProt P03372); experiment: qHTS assay to identify small molecule antagonists of the estrogen receptor alpha (ER-alpha) signaling pathway (AID 743069; active means well fitted curve in the direction sought with a large enough effect in the signal ratio in the repeat runs, not every such curve was filed as active; the % refers to the signal ratio)
Method in brief: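 Beta-lactamase FRET fluorescence is read after 2 hr at room temperature with LiveBLAzer B/G substrate. Before that, ER-alpha-bla HEK293 cells sit 4 hr after plating, then receive compound plus 17beta-estradiol and incubate 18 hr at 37C.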

[6] = target: Estrogen receptor (Homo sapiens) (UniProt P03372); experiment: qHTS assay to identify small molecule agonists of the estrogen receptor alpha (ER-alpha) signaling pathway (AID 743075; calls by dose curve;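 further: HEK293 GripTite cells with ER-alpha and UAS-driven beta-lactamase reporter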)
[7] = target: Estrogen receptor (Homo sapiens) (UniProt P03372); experiment: qHTS assay to identify small molecule agonists of the estrogen receptor alpha (ER-alpha) signaling pathway using the BG1 cell line (AID 743079); further: nearly all actives have a fitted effect of over 20% in size
[8] = qHTS assay to identify small molecule antagonists of the estrogen receptor alpha (ER-alpha) signaling pathway using the BG1 cell line (AID 743080; calls by dose curve;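 further: BG1 cells stimulated with 17beta-estradiol alongside compound; series mostly up to about 70 µM; nearly all actives have a fitted effect of over 25% in size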)
Method in brief: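 Readout is ONE-Glo luminescence, taken 30 min at room temperature after reagent addition, preceded by a CellTiter-Fluor viability read; BG1-Luc-4E2 cells had received compound and 17beta-estradiol for 21.5 h at 37 C.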

[9] = qHTS assay to identify small molecule antagonists of the thyroid receptor (TR) signaling pathway - cell viability counter screen (AID 743064); further: nearly all actives have a fitted effect of over 50% in size; further: potency means the concentration at half of the fitted maximal effect
Method in brief: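 Plate GH3.TRE-Luc cells; incubate 4 h at 37 °C; add compound, then T3 to 1 nM final; incubate 23.5 h; add CellTiter-Fluor; incubate 30 min at 37 °C, 5% CO2; read fluorescence.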

Aromatase (Homo sapiens), sequence (P11511 whole entry, looked up): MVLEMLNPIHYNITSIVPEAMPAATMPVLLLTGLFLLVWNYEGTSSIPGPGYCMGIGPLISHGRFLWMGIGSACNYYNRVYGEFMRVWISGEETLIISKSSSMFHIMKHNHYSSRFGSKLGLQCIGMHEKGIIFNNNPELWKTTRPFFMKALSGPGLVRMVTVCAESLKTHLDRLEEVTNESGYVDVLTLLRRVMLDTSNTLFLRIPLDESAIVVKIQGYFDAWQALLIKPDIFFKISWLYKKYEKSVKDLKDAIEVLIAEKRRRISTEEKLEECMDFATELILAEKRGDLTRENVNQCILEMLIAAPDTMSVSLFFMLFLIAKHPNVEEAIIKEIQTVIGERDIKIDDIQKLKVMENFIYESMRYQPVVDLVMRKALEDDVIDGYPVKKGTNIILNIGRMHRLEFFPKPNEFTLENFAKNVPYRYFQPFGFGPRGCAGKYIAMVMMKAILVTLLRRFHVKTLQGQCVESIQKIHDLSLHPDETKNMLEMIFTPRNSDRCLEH
Estrogen receptor (Homo sapiens), sequence (P03372 whole entry, looked up): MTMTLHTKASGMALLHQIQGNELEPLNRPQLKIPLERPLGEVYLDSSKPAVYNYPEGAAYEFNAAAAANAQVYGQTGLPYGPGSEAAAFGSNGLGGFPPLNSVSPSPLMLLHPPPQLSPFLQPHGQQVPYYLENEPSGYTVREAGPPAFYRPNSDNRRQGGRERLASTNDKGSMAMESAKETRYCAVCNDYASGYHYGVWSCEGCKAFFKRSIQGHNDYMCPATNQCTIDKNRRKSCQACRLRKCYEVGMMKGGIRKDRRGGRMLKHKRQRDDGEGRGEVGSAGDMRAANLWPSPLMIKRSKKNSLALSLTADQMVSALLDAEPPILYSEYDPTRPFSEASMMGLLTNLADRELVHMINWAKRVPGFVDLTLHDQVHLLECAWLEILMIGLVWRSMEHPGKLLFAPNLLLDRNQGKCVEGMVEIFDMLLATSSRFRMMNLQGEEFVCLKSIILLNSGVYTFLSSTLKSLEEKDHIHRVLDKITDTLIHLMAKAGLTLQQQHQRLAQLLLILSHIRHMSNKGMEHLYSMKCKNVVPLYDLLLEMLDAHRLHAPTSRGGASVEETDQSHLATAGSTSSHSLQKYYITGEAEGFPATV

| SMILES | outcome [1] | outcome [2] | Potency [3] | Potency (Aromatase (Homo sapiens)) | Potency [4] | outcome [5] | Potency [6] | Potency [7] | outcome [8] | Potency [9] |
| --- | --- | --- | --- | --- | --- | --- | --- | --- | --- | --- |
| COc1nc(N)nc2c1ncn2[C@@H]1O[C@H](CO)[C@@H](O)[C@@H]1O | inactive | inactive | inactive | inactive |  |  |  |  |  |  |
| OC(CCN1CCCCC1)(c1ccccc1)C1CC2C=CC1C2 (stereo not drawn) | inactive | inactive |  | inactive | 26.6 µM (active) and 23.7 µM (active) | inactive | inactive | inactive | inactive |  |
| CCN(Cc1ccncc1)C(=O)C(CO)c1ccccc1 (stereo not drawn) | inactive | inactive | inactive | 29.8 µM (active) | inactive |  |  |  |  |  |
| NC(=O)COCCN1CCN(C(c2ccccc2)c2ccc(Cl)cc2)CC1 (stereo not drawn) |  | inactive | inactive | inactive |  | inactive | inactive | inactive | inactive | 23.7 µM (active) |
| CC(C)(O)C(=O)c1ccccc1 | inactive | inactive | inactive | inactive | inactive | inactive | inactive | inactive | inactive |  |
| N[C@H](C(=O)O)c1ccc(O)cc1 |  | inactive | inactive | inactive |  | inactive | inactive | inactive | inactive | inactive |
| CCCCCCOC(=O)CCCCC(=O)OCCCCCC | inactive | inactive | inactive | inactive | inactive | inactive | inactive | inactive | inactive |  |
| Cc1cccc(C)c1NC(=O)C(C)N (stereo not drawn) |  | inactive | inactive | inactive |  | inactive | inactive | inactive | inactive |  |
| CC(=O)OCC(=O)[C@@]1(O)CC[C@H]2[C@@H]3CCC4=CC(=O)CC[C@]4(C)[C@H]3C(=O)C[C@@]21C |  |  | inactive | inactive |  | inactive | inactive | inactive |  |  |
| N#Cc1ccc(C2CCCc3cncn32)cc1 (stereo not drawn) |  |  | inactive |  |  |  | inactive | inactive | inactive | inactive |
| COc1ccc(CCN(C)CCCC(C#N)(c2cc(OC)c(OC)c(OC)c2)C(C)C)cc1OC (stereo not drawn) | inactive | inactive |  | inactive |  |  |  |  |  | 29.8 µM (active) |
| CCn1nc(C(=O)O)c(=O)c2cc3c(cc21)OCO3 |  | inactive | inactive | inactive |  | inactive | inactive | inactive | inactive |  |
| CC(C)(CC(=O)O)C(=O)O | inactive | inactive | inactive | inactive | inactive | inactive | inactive | inactive | inactive |  |
| CCO[Si](CCC1CCC2OC2C1)(OCC)OCC (stereo not drawn) | inactive | inactive | inactive | inactive | inactive | inactive | inactive | inactive | inactive |  |
| Cc1cccn2c(=O)c(-c3nnn[nH]3)cnc12 |  | inactive | inactive | inactive |  | inactive | inactive | inactive | inactive |  |
| Nc1ccccc1S(=O)(=O)O | inactive | inactive | inactive | inactive | inactive |  |  |  |  |  |
| CCN(CC)CCOCCOC(=O)C1(c2ccccc2)CCCC1 |  |  | inactive | inactive |  |  | inactive | inactive |  |  |
| CCOC(=O)CC(C)=O | inactive |  | inactive |  | inactive |  |  |  |  |  |
| CC(C)(c1ccc(O)cc1)c1ccc(O)cc1 | inactive | inactive | inactive | inactive | 61.1 µM (active) |  |  |  | inactive |  |
| CC(C)CNCC(C)C | inactive | inactive | inactive | inactive | inactive |  |  |  |  |  |

| SMILES | outcome [1] | outcome [2] | Potency [3] | Potency (Aromatase (Homo sapiens)) | Potency [4] | outcome [5] | Potency [6] | Potency [7] | outcome [8] | Potency [9] |
| --- | --- | --- | --- | --- | --- | --- | --- | --- | --- | --- |
| COc1c(N2C[C@@H]3CCCN[C@@H]3C2)c(F)cc2c(=O)c(C(=O)O)cn(C3CC3)c12 |  | inactive | inactive | inactive |  | inactive | inactive | inactive | inactive |  |
| O=C(CCCN1CCC(O)(c2cccc(C(F)(F)F)c2)CC1)c1ccc(F)cc1 |  | inactive |  | inactive |  |  |  |  |  |  |
| CC[N+](C)(C)c1cccc(O)c1 |  | inactive | inactive | inactive |  |  |  |  |  |  |
| Cc1ccc(=O)n(-c2ccccc2)c1 |  | inactive | inactive | inactive |  | inactive | inactive |  | inactive | inactive |
| O=C1NC(=O)[C@@]2(CCOc3ccc(F)cc32)N1 |  | inactive | inactive | inactive |  | inactive | inactive | inactive | inactive |  |
| COCCc1ccc(OCC(O)CNC(C)C)cc1 (stereo not drawn) |  | inactive | inactive | inactive |  |  |  |  |  |  |
| CCCCNC(=O)NCCCC |  | inactive | inactive | inactive |  | inactive | inactive | inactive | inactive | inactive |
| C[C@H](NC(CCc1ccccc1)C(=O)O)C(=O)N1CCC[C@H]1C(=O)O (stereo partly drawn) | inactive |  | inactive | inactive | inactive | inactive | inactive | inactive | inactive |  |
| CCCCCCCCCCCC | inactive |  | inactive | inactive | inactive |  |  |  | inactive |  |
| N[C@@H](C(=O)N[C@@H]1C(=O)N2C(C(=O)O)=C(Cl)CS[C@H]12)c1ccccc1 | inactive | inactive | inactive | inactive | inactive | inactive | inactive | inactive | inactive |  |
| CCC=O | inactive | inactive | inactive | inactive | inactive | inactive |  |  | inactive |  |
| CC/C=C\CC/C=C/CO | inactive | inactive | inactive | inactive | inactive |  |  |  |  |  |
| C=COCC1CCC(CO)CC1 (stereo not drawn) | inactive |  | inactive | inactive | inactive |  | inactive | inactive | inactive |  |
| O=C1CC2CC1C1CCCC21 (stereo not drawn) | inactive | inactive | inactive | inactive | inactive |  | inactive |  | inactive |  |
| CO/N=C(/C(=O)N[C@@H]1C(=O)N2C(C(=O)OCOC(=O)C(C)(C)C)=C(C)CS[C@H]12)c1csc(N)n1 | inactive |  | inactive | inactive |  |  |  |  |  | inactive |
| C[C@](N)(Cc1ccc(O)cc1)C(=O)O |  | inactive | inactive | inactive |  | inactive | inactive | inactive | inactive |  |
| Oc1ccc(C2CNCCc3c2cc(O)c(O)c3Cl)cc1 (stereo not drawn) |  | inactive | inactive | inactive |  |  |  |  |  |  |
| CC/C=C\CC/C=C/C(OCC)OCC | inactive |  | inactive |  |  |  |  |  |  | inactive |
| C/C=C(\C)C#N | inactive | inactive | inactive | inactive | inactive | inactive | inactive | inactive | inactive |  |
